DT40 TDP1 no CPT: qHTS for Inhibitors of human tyrosyl-DNA phosphodiesterase 1 (TDP1): qHTS in cells in absence of CPT. 15% of 420,000 active. Potency, µM (highest dose often 46.2 µM), without a hit: at the top dose activity change, negative = growth inhibition, most hits filed as inhibitors. AID 686978, 2013. DT40 Tdp1-/- hTDP1 cells, no CPT, ATP luminescence, 48 h; further: potency means the concentration at half of the fitted maximal effect; nearly all actives have a fitted effect of over 55% in size
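Stably hTDP1-transfected Tdp1-null chicken DT40 cells were treated with library compounds minus camptothecin and grown for at least 48 hr at 37 °C, after which cellular ATP was quantified by luminescence.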
IL1B secr inh: inhibitors of inflammasome signaling (IL-1 beta secretion). AID 743279. activity change, % at 57.5 µM. THP-1 LPS/ATP IL-1B secretion, AlphaLISA, 16 h; stronger effect = lower value. 4.7% of 360,000 active; in the data active means activity change below about -50%; inconclusive means mostly about -30% to -49%
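THP-1 cells pretreated 1 hr with compounds (up to 57.5 uM final), then stimulated with LPS (250 ng/mL final) plus ATP (1.25 mM final); secreted IL-1B measured by AlphaLISA after 16 hr, decreased signal indicating inhibition.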
DT40 TDP1 CPT: growth inhibition of DT40 Tdp1-/-;hTDP1 cells with camptothecin (screen for TDP1 inhibitors); chicken DT40 Tdp1-/-;hTDP1 cells + 20 nM CPT, ATP luminescence, 48 h; Potency, µM (series often up to 46.2 µM), for the others: at the top dose activity change, negative = growth inhibition, most hits filed as inhibitors; 12% of 420,000 active; AID 686979; further: potency means the concentration at half of the fitted maximal effect; nearly all actives have a fitted effect of over 55% in size
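Chicken DT40 Tdp1-/- cells stably complemented with human TDP1 were seeded at 400 cells/well in medium containing 20 nM camptothecin, exposed to pin-transferred compounds, and grown at 37 °C for at least 48 hr. Viability was read as ATP luminescence.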
ALOX12 inh: blocks human arachidonate 12S-lipoxygenase. P18054. purified 12hLO, xylenol orange hydroperoxide absorbance. Potency, µM (titrated, usually from 108 µM), for the others: at the highest dose activity change, negative = inhibition, most hits filed as inhibitors. 1.1% of 580,000 active; further: potency means the concentration at half of the fitted maximal effect
Target sequence (P18054 whole entry, looked up): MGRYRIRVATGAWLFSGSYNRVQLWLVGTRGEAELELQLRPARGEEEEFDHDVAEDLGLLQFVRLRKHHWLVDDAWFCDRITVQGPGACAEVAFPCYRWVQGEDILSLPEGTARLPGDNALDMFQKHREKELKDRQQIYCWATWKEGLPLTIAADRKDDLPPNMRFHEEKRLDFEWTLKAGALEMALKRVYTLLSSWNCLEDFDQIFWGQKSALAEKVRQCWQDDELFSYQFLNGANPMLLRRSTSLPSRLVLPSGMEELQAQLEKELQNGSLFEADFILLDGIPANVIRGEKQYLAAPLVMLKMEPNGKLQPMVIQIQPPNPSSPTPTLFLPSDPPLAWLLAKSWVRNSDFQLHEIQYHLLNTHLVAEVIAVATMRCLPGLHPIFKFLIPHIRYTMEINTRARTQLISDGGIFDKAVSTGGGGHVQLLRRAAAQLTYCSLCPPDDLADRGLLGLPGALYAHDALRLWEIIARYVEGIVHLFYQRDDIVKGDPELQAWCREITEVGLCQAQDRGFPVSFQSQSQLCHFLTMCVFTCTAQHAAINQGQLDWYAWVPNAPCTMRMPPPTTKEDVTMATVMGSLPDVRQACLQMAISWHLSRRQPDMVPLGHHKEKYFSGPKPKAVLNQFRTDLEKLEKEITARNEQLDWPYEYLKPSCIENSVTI
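Purified human 12hLO (150 nM final) in 25 mM Hepes, 0.01% Triton X-100, pH 7.0 was preincubated 15 min at room temperature with compound. Then 40 uM arachidonic acid was added, 30 min. Hydroperoxide was read by Fe-XO absorbance ratio 573/405 nm.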
HT1080NT lethal: kills 2HG-producing HT-1080-NT fibrosarcoma cells; HT-1080-NT fibrosarcoma viability, CellTiter-Glo ATP luminescence, 48 h; Potency, µM (series often up to 46.1 µM), for inactives: top-dose activity, negative = less viability, hits mostly cytotoxic; 1.6% of 360,000 active;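 further: NT is the 2HG producing partner of a matched IDH1 knockdown line; potency means the concentration at half of the fitted maximal effect; 0% = DMSO-treated cells and -100% = media-only wells without cells; nearly all actives have a fitted effect of over 55% in size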
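HT-1080-NT; 750 cells/well; 5% FBS RPMI; 48 h compound, 37 degrees C; CellTiter-Glo luminescence; curve fitting and curve-class assignment.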
HT1080 IDH1KD tx: HT-1080 IDH1 knockdown cell toxicity (counter line); Potency, µM (titrated, usually from 46.1 µM), inactives show at the highest dose activity, negative = toxicity, actives largely listed as cytotoxic; 2% of 360,000 active; HT-1080 IDH1 knockdown viability, ATP luminescence, 48 h;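 further: potency means the concentration at half of the fitted maximal effect; 0% = DMSO wells and -100% = cell-free medium wells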
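% activity derives from luminescence (CellTiter-Glo), normalised to DMSO and no-cell wells. HT-1080-IDH1KD cells, 750/well, had 48 h compound exposure at 37 °C.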
The depositor's hits bear a star; ? = inconclusive; nt = not tested or not shown; [ ] = remark or other dose. Only a selection was taken, and hits are over-represented in it overall. Unless noted, the call rests on the fitted dose curve; in most records, active means well fitted curve in the direction sought with a large enough effect; inconclusive means small, poorly fitted or top-dose-only effect, or another doubt; inactive means no such curve, though single readings can be large; an effect the other way counts as inactive or inconclusive. Unless noted, on the % scale 0 is the no-effect control and ±100 the full control effect.

SMILES	DT40 TDP1 no CPT	IL1B secr inh	DT40 TDP1 CPT	ALOX12 inh	HT1080NT lethal	HT1080 IDH1KD tx
N#C/C(=C\C=C\c1ccccc1)C(=O)NCc1cccnc1	29µM*	-89*	26µM*	20%	?	?
CCCNC(=O)Cc1ccc(N(Cc2ccc(OC)cc2)C(=O)c2ccco2)cc1	nt	nt	nt	13%	nt	nt
CC[n+]1ccc(/C=C/c2ccc(N(C)C)cc2)c2ccccc21	0.0065µM*	-106*	0.073µM*	?	?	1.3µM*
CC(C)c1ccc(NC(=O)c2cnc(N3CCOCC3)c3ccccc23)cc1	nt	nt	nt	-1%	nt	nt
O=C(CSc1ncccn1)Nc1nc2ccccc2s1	nt	nt	nt	1%	nt	nt
C=CCn1c(SCC(=O)N2CCCC2)nc2c([nH]c3ccccc32)c1=O	4%	8	1%	17%	-6%	-16%
COCCOc1cccc(N)c1	nt	nt	nt	4%	nt	nt
Cc1ccc(C(=O)N/C(=C\c2ccccc2F)c2nc(=S)[nH][nH]2)cc1	?	-1	21µM*	?	-2%	-2%
CCC(C)(C)C1CCc2c(sc(N)c2C#N)C1 (centres undefined)	nt	nt	nt	28µM*	nt	nt
Cn1nccc1-c1coc2c(C(=O)NCC3CCOCC3)cccc12	23µM*	65	?	-3%	0%	13%
CCOc1cc(/C=C/c2nc3ccccc3s2)ccc1OCC(=O)N1CCOCC1	21µM*	-21	-83%	?	-26%	-26%
O=C(NNC1=C(C(=O)C(F)(F)F)CCC1)c1ccccc1O	21µM*	82	16µM*	52%	23µM*	?
O=C(NCc1cccc(Cl)c1)NCc1noc2ccccc12	16µM*	nt	?	4%	nt	nt
COc1ccc(F)c(CN2CCCC(O)(CN3CCC(C(N)=O)CC3)C2=O)c1 (centres undefined)	nt	nt	nt	-21%	nt	nt
Cc1cc(C)cc(NC(=O)c2nn(C)c(=O)c3ccccc23)c1	nt	nt	nt	12%	nt	nt
N#Cc1ccccc1Sc1ccccc1C(=O)N1CCOCC1	-10%	10	-5%	4%	13%	17%
CCCOc1cccc(C(=O)Nc2cc(-c3ccccc3)no2)c1	?	nt	12µM*	?	nt	nt
Cc1ccc(Cn2c(C3CCCN3c3nc(-c4ccc(F)cc4)cs3)nc3cc(C(=O)NCCCO)ccc32)cc1 (centres undefined)	?	1	21µM*	-24%	?	?
Fc1ccc(COc2ccc3ccccc3c2CNCc2ccncc2)cc1	nt	nt	nt	-12%	nt	nt
Cc1c(C(=O)NCCCN2CCOCC2)sc2nc(-c3ccc(F)cc3)cn12	?	-14	?	5%	?	4%
COc1ccc(CN2C(=O)CN(C3CCCCCC3)C(=O)C2c2ccc(F)cc2)cc1 (centres undefined)	?	-14	?	7%	12%	4%
CC(=O)Nc1cc(Br)ccc1O	12%	1	3%	0%	7%	-1%
Cc1oc(C(O)c2ccccc2)nc1C(=O)N1CCC(n2c(=O)[nH]c3ccccc32)CC1 (centres undefined)	nt	nt	nt	-29%[176 µM]	nt	nt
CCOc1c(Br)cc(/C=C2/NC(=O)NC2=O)cc1Br	nt	nt	nt	2%	nt	nt
O=C(O)c1cc(-c2ccc3c(c2)OCO3)nc2ccc(Br)cc12	-2%	14	-20%	?	-21%	-7%
SMILES	DT40 TDP1 no CPT	IL1B secr inh	DT40 TDP1 CPT	ALOX12 inh	HT1080NT lethal	HT1080 IDH1KD tx
CC(=O)Nc1cccc(NC(=O)c2cc(-c3cccnc3)nc3ccc(Cl)cc23)c1	?	?	?	18%	?	?
Cc1ccc(/C=C/C(=O)N2CCc3ccccc32)o1	13µM*	-81*	6.5µM*	?	-2%	?
COc1ccc(OC)c(-c2cc(C(=O)N3CCc4ccccc4C3)no2)c1	?	5	-20%	-55%	-1%	-28%
Cc1[nH]c2ccccc2c1C1(O)C(=O)N(Cc2ccccc2Cl)c2ccccc21 (centres undefined)	5.2µM*	nt	5.8µM*	-38%	nt	nt
C=CCNC(=O)[C@@H]1CCCC[C@@H]1C(=O)N1CCn2nc(C(=O)O)cc2C1	nt	nt	nt	-8%	nt	nt
O=C(Cn1cccc1-c1nc(-c2ccc3c(c2)OCO3)no1)Nc1ccc(Cl)cc1	nt	nt	nt	-8%	nt	nt
O=c1cc(N2CCc3ccccc3C2)[nH]c(=O)n1C1CCCCC1	?	-23	1.8µM*	1%	11%	5%
COc1cccc2oc(-c3ccco3)cc(=O)c12	15µM*	-101*	21µM*	?	0%	-20%
Cc1oc(-c2cccs2)nc1C(=O)N1CCOCC1	nt	nt	nt	-2%	nt	nt
C/C(=N\Nc1cc(C)nc(-c2ccccc2O)n1)c1ccccc1	?	-68*	?	14%	?	?
COc1ccc(N2CCN(C(=O)CC(C)S(=O)(=O)c3ccc4c(c3)NC(=O)CO4)CC2)cc1 (centres undefined)	13µM*	0	15µM*	2%	-20%	-10%
Cc1ccc(S(=O)(=O)NCC2CCC(C(=O)NCC(=O)N(C)Cc3ccccc3)CC2)cc1 (centres undefined)	nt	nt	nt	-9%	nt	nt
COc1ccc(NC(=O)c2cc(-c3ccc(F)cc3OC(C)C)n[nH]2)cn1	23µM*	39	?	-25%	?	26%

Compound activity as filed in PubChem BioAssay.
